Results filed as inconclusive are left out. Calls of active or inactive are those of the source. The call rests on the fitted dose curve; in most records, active means well fitted curve in the direction sought with a large enough effect; inconclusive means small, poorly fitted or top-dose-only effect, or another doubt; inactive means no such curve, though single readings can be large; an effect the other way counts as inactive or inconclusive.

Assay [1] in a line: qHTS of pediatric cancer cell lines to identify multiple opportunities for drug repurposing: Primary screen for Rh30 cells (AID 1347107). Further: nearly all actives have a fitted effect of over 75% in size. Further: potency means the concentration at half of the fitted maximal effect. In a few lines: (§1)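 Cells (500-1,000/well) rested 5 h, then received compounds for 48 h; metabolically active cells were measured by CellTiter-Glo luminescence. Final concentrations spanned up to 46 µM (MIPE, 11-point) or 0.59 nM-46 µM (NPC, 8-point) in primary screens, 11-point in follow-ups.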
In general terms: In qHTS, concentration-response curves come from the screen itself.

Assay [2] in a line: qHTS of pediatric cancer cell lines to identify multiple opportunities for drug repurposing: Primary screen for Rh41 cells (AID 1347108). Further: nearly all actives have a fitted effect of over 70% in size. Further: potency means the concentration at half of the fitted maximal effect. The procedure, abridged:
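ATP-based luminescence (CellTiter-Glo) quantifies viability after a 48-hour exposure. Compounds are dosed across 8 or 11 final concentrations; DMSO and 2.3 µM bortezomib serve as controls.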

Assay [3] is described as follows: qHTS of pediatric cancer cell lines to identify multiple opportunities for drug repurposing: Confirmatory screen for NB1643 cells (AID 1347109). Further: nearly all actives have a fitted effect of over 45% in size. Further: potency means the concentration at half of the fitted maximal effect. In a few lines: as §1
A short description of assay [4]: qHTS of pediatric cancer cell lines to identify multiple opportunities for drug repurposing: Confirmatory screen for A673 cells (AID 1347110).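 Further: cells exposed to compound for 48 h before the viability read; nearly all actives have a fitted effect of over 65% in size.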 Further: potency means the concentration at half of the fitted maximal effect. The procedure, abridged:
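Viability was read as ATP luminescence (CellTiter-Glo) after 48 h of compound exposure at 37 C in A673 cells seeded at 500-1,000/well. Titrations reached 46 uM final, with 11 points in the confirmatory screen. Concentration-response curves were fitted directly.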

A short description of assay [5]: qHTS of pediatric cancer cell lines to identify multiple opportunities for drug repurposing: Confirmatory screen for BT-37 cells (AID 1347117). Further: nearly all actives have a fitted effect of over 55% in size. In a few lines: as §1
Assay [6] can be described thus: qHTS of pediatric cancer cell lines to identify multiple opportunities for drug repurposing: Confirmatory screen for TC32 cells (AID 1347118).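 Further: cells exposed to compound for 48 h before the read; nearly all actives have a fitted effect of over 65% in size.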 In a few lines: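 TC32 cells, 500-1,000/well in growth medium, compound-treated 48 h at 37 °C; viability from CellTiter-Glo luminescence. Primary screen: MIPE 11-point (0.78 nM–46 µM final), NPC 8-point (0.59 nM–46 µM final); confirmatory at 11-point dilutions.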

Assay [7] in a line: qHTS of pediatric cancer cell lines to identify multiple opportunities for drug repurposing: Confirmatory screen for MG 63 (6-TG R) cells (AID 1347119). Further: nearly all actives have a fitted effect of over 55% in size. Further: potency means the concentration at half of the fitted maximal effect. The procedure, abridged:
as §1

Assay [8] is described as follows: qHTS of pediatric cancer cell lines to identify multiple opportunities for drug repurposing: Confirmatory screen for control Hh wild type fibroblast cells (AID 1347121). Further: nearly all actives have a fitted effect of over 70% in size. Further: potency means the concentration at half of the fitted maximal effect. The procedure, abridged:
as §1

Assay [9] in a line: qHTS of pediatric cancer cell lines to identify multiple opportunities for drug repurposing: Confirmatory screen for U-2 OS cells (AID 1347122). Further: nearly all actives have a fitted effect of over 65% in size. Further: potency means the concentration at half of the fitted maximal effect. In a few lines: as §1
Assay [10] is described as follows: qHTS of pediatric cancer cell lines to identify multiple opportunities for drug repurposing: Confirmatory screen for Rh41 cells (AID 1347123). Further: nearly all actives have a fitted effect of over 60% in size. Further: potency means the concentration at half of the fitted maximal effect. In a few lines:
as §1

Assay [11] can be described thus: qHTS of pediatric cancer cell lines to identify multiple opportunities for drug repurposing: Confirmatory screen for RD cells (AID 1347124).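 Further: cells exposed to compound for 48 h before viability readout; nearly all actives have a fitted effect of over 65% in size.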 Further: potency means the concentration at half of the fitted maximal effect. In a few lines: as §1
Assay [12] can be described thus: qHTS of pediatric cancer cell lines to identify multiple opportunities for drug repurposing: Confirmatory screen for Rh18 cells (AID 1347125). Further: nearly all actives have a fitted effect of over 55% in size. Further: potency means the concentration at half of the fitted maximal effect. The procedure, abridged:
as §1

A short description of assay [13]: qHTS of pediatric cancer cell lines to identify multiple opportunities for drug repurposing: Confirmatory screen for SK-N-SH cells (AID 1347129).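 Further: cells exposed to compound for 48 h before viability read; nearly all actives have a fitted effect of over 60% in size.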 Further: potency means the concentration at half of the fitted maximal effect. The procedure, abridged:
as §1

Assay [14] is described as follows: qHTS of pediatric cancer cell lines to identify multiple opportunities for drug repurposing: Confirmatory screen for LAN-5 cells (AID 1347113). Further: nearly all actives have a fitted effect of over 65% in size. Further: potency means the concentration at half of the fitted maximal effect. In a few lines:
as §1

The nature of assay [15]: qHTS of pediatric cancer cell lines to identify multiple opportunities for drug repurposing: Confirmatory screen for SJ-GBM2 cells (AID 1347116). Further: nearly all actives have a fitted effect of over 60% in size. Further: potency means the concentration at half of the fitted maximal effect. The procedure, abridged: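 Viability measured as metabolically active cells via CellTiter-Glo luminescence following 48 hours of compound exposure, 11-point dilutions in confirmatory testing. 500-1,000 cells/well plated 5 hours before dosing; controls were DMSO and 2.3 µM bortezomib.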

A short description of assay [16]: qHTS of pediatric cancer cell lines to identify multiple opportunities for drug repurposing: Confirmatory screen for Saos-2 cells (AID 1347127). Further: nearly all actives have a fitted effect of over 60% in size. Further: potency means the concentration at half of the fitted maximal effect. In a few lines:
as §1

Assay [17] can be described thus: qHTS of pediatric cancer cell lines to identify multiple opportunities for drug repurposing: Confirmatory screen for OHS-50 cells (AID 1347128).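 Further: compound exposure lasted 48 h at 37 degrees C; nearly all actives have a fitted effect of over 55% in size.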 In a few lines: as §1

Consider `CC=C(C)C(=O)O[C@H]1C(C)=C2[C@@H]3OC(=O)[C@@](C)(O)[C@@]3(O)[C@@H](OC(=O)CCC)C[C@](C)(OC(C)=O)[C@@H]2[C@@H]1OC(=O)CCCCCCC`, for which the results for the Potency in [1] and in assay [2] were 1320 nM (active) and 209 nM (active), respectively. For the same compound, the Potency result in assay [3], in [4], in assay [5], in [6], in assay [7] and in assay [8] was “inactive” throughout. Also, the Potency entry in assay [9], in [10], in assay [11], in assay [12] and in assay [13] was “inactive” each time.
For the compound `CC[C@@H]1[C@@H](C)O[C@@](O)([C@@H](C)[C@H](O)[C@H](C)[C@H]2OC(=O)C=CC=C[C@@H](C)[C@@H]([C@@H](C)[C@@H](O)[C@H](C)[C@@]3(O)C[C@H](O[C@H]4C[C@H](O)[C@H](O)[C@H](C)O4)[C@H](CC)[C@@H](C)O3)OC(=O)C=CC=C[C@@H]2C)C[C@H]1O[C@H]1C[C@H](O)[C@H](O)[C@H](C)O1`, the results for the Potency in assay [1] and in assay [2] were 935 nM (active) and 743 nM (active), respectively. The Potency result in assay [3], in [14], in assay [15], in [5], in [6] and in [8] was “inactive” in each case. For the same compound, the Potency result in assay [9], in [11], in assay [12], in assay [16] and in assay [17] was “inactive” each time.
Take `C[C@@]12OC(=O)[C@]1([C@@H](O)[C@@H]1C=CCCC1)NC(=O)[C@H]2CCCl`: the Potency was 5900 nM (active) in assay [1]; 59 nM (active) in assay [2]; 1040 nM (active) in assay [3]; 585 nM (active) in assay [4]; 737 nM (active) in assay [14]; 737 nM (active) in assay [15]. In addition, the Potency in [7] is 293 nM (active); in assay [8] it was 4140 nM (active); in [9], 329 nM (active); in [10], 329 nM (active); in [11], 737 nM (active); in [12] it was 1170 nM (active). The Potency was 1170 nM (active) in [16] and 2350 nM (active) in [13].
For `CCN(CC)C(=O)c1ccc(C2=CC3(CCNCC3)Oc3cccc(O)c32)cc1`, the Potency result in assay [1] and in [2] was “inactive” throughout.

Values taken from PubChem BioAssay (NCATS).
